Assay outcomes from PubChem.
The list is not random: actives were taken first. Their share in the collection is about 11%.
ALDH1A1 inh: ALDH1A1 (human) enzyme inhibition | Purified ALDH1A1, NADH fluorescence, propionaldehyde substrate | Potency, µM (series often up to 75.3 µM), for inactives: at the top dose activity, negative = inhibition, hits mostly inhibitors | actives 7.3% (n = 220,000) | P00352; active = well fitted inhibition curve with a large enough effect, not every such curve was filed as active; inconclusive = small, poorly fitted or top-dose-only effect, or another doubt; inactive = no such curve, though single readings can be large or run the other way;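 note: potency is the fitted concentration of half-maximal effect; plate controls were no enzyme wells and a reference inhibitor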
IMPase Li cell: IMPase inhibition in cells with lithium potentiation. CHO-M1 cells, IP1 TR-FRET (IP-One), carbachol + lithium. Potency, µM (doses to about 59.4 µM), for inactives: at the top dose activity, negative = IMPase inhibition, most hits filed as inhibitors. actives 0.35% (n = 210,000);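 note: IP1 builds up when IMPase is blocked and the TR-FRET signal falls; potency is the fitted concentration of half-maximal effect; plate controls were basal vehicle for no effect and high inhibitor control for full effect; nearly all actives have a fitted effect of over 50% in size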
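Steps: plate 2000 CHO-M1 cells per well and culture 16–30 h; add compound and lithium; incubate 30 min, 37C; add d2-IP1 tracer and Eu cryptate anti-IP1 antibody in lysis buffer; read after 10 min at room temperature.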
ALOX12 inhib: inhibitors of human 12-lipoxygenase (ALOX12); Potency, µM (series often up to 57.1 µM), without a hit: at the top dose activity change, negative = inhibition, usual class: inhibitors; AID 1452; actives 0.12% (n = 150,000); purified 12-hLO, xylenol orange hydroperoxide absorbance; P18054; note: potency is the fitted concentration of half-maximal effect; nearly all actives have a fitted effect of over 55% in size
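Hydroperoxide formation by human 12-lipoxygenase from 40 uM arachidonic acid was followed colorimetrically via ferric-xylenol orange complex, using the 573/405 nm absorbance ratio. Enzyme concentration was 150 nM, with 30 min reaction at room temperature.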
IMPase inh: membrane-permeable compound that blocks inositol monophosphatase. P97697. CHO-M1 cells, IP1 accumulation, HTRF TR-FRET ratio. inhibition (IP1 accumulation), % at 46.1 µM. 120,000 tested, under 10 active. AID 901; active = well fitted curve in the direction sought with a large enough effect in the signal ratio, not every such curve was filed as active; inconclusive = small, poorly fitted or top-dose-only effect, or a change in a side signal; inactive = no such curve, though single readings can be large or run the other way; the % refers to the signal ratio;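 note: cells stimulated with carbachol in lithium chloride buffer; plate controls were DMSO basal wells for no effect and reference inhibitor wells for full effect; higher means more IMPase inhibition seen as more IP1 and lower FRET ratio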
Target sequence (P97697 whole entry, looked up): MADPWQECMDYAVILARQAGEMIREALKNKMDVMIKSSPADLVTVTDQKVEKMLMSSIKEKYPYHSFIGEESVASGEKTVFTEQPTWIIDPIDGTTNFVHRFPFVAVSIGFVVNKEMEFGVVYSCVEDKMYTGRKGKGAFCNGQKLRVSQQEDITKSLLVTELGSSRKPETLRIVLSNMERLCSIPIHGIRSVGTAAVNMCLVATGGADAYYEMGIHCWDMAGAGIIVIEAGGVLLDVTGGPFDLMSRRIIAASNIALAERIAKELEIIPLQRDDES
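Measured: the HTRF emission ratio (665/620 nm) plus the 620 nm donor channel, each fitted to the Hill equation to give AC50. Cells were CHO-M1 given compounds up to 46 uM and a 30 min carbachol stimulation at 37C.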
HPGD inh: HPGD (human) dehydrogenase inhibition | purified HPGD, NADH fluorescence kinetic, PGE2 substrate | Potency, µM, inactives show at the highest dose activity change, negative = inhibition, actives largely listed as inhibitors | actives 4.3% (n = 150,000); active = well fitted inhibition curve with a large enough effect, not every such curve was filed as active; inconclusive = small, poorly fitted or top-dose-only effect, or another doubt; inactive = no such curve, though single readings can be large or run the other way; note: potency is the fitted concentration of half-maximal effect
Target sequence (P15428 whole entry, looked up): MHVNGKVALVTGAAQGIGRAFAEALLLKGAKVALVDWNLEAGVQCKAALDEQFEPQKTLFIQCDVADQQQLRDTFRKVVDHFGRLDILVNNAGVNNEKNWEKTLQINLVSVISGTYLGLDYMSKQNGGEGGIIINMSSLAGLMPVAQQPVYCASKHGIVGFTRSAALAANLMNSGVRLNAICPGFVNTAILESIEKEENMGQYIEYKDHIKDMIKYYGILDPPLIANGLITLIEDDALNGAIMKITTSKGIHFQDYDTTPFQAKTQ
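NADH formation kinetics: reaction with 30 uM PGE2 and 1 mM NAD+ (final), 20 nM enzyme, Tris-HCl pH 8 with Tween 20, after 15 min compound preincubation at room temperature. Fluorescence change, last versus first of five reads.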
PNC inhibitor: blocks assembly of the perinucleolar compartment. PC3M PTB-GFP, PNC prevalence imaging, 16 h; hits give low values. activity change (PNC), negative = inhibition, % at 10 µM. actives 3.1% (n = 140,000). AID 2417;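 active = readout at or below -70, meaning at least 70% loss of cells showing the perinucleolar compartment, a nuclear body marking cancer cells; inconclusive = readout between -30 and a set limit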;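 note: plate controls were DMSO wells for no effect and camptothecin positive control wells for full effect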
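Read-out is percentage of cells bearing a perinucleolar compartment, from automated 20x imaging of fixed, Hoechst-stained PC3M PTB-GFP cells. Cells were seeded 4 h, then exposed 16 h to compound (23 nl of library stock) in duplicate plates.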
Numbers without * were called inactive; ? = inconclusive; . = not tested or not shown; ! = a repeat was not active; [ ] = remark or other dose. Unless noted, calls come from the whole dose curve; as a rule, active = well fitted curve in the direction sought with a large enough effect; inconclusive = small, poorly fitted or top-dose-only effect, or another doubt; inactive = no such curve, though single readings can be large; an effect the other way counts as inactive or inconclusive. Unless noted, % is set by controls: 0 for no effect and ±100 for the full control effect.

SMILES	ALDH1A1 inh	IMPase Li cell	ALOX12 inhib	IMPase inh	HPGD inh	PNC inhibitor
COc1ccc(CCNC(=O)c2ccc(Cn3c(=O)c4ccccc4n(Cc4cccc(F)c4)c3=O)cc2)cc1OC	.	.	.	7	.	.
COc1ccccc1-c1ccc2ncnc(Nc3ccccc3)c2c1	?	6%	.	.	.	.
CCOC(=O)/C(C(=O)Nc1ccc(Cl)cc1Cl)=C1/NC(C)(C)Cc2ccccc21	13µM*	1%	-6%	12	-17%	-8
COc1ccc(-c2nc(CSCC(=O)N3CCN(C(=O)c4ccco4)CC3)c(C)o2)cc1OC	20µM*	-1%[38.3 µM]	-3%	4	-16%	?
Cc1c2c(n3c(nc4ccccc43)c1C#N)N(c1ccccc1)CC2	?	-1%	-4%	.	-23%	-95*
COc1ccc(N(CC(=O)NCCSC2CCCCC2)S(C)(=O)=O)c(OC)c1	14µM*	68%[38.3 µM]	-5%	8	22µM*	?
O=C(c1cccnc1)N1c2ccccc2Sc2ccccc21	4%	-2%	.	.	.	.
COc1ccc(C[C@H](C)NC[C@@H](O)c2ccc(O)c(NC=O)c2)cc1	8%	3%	0%	-5	-2%	.
O=c1c(-c2ccc(F)cc2)nc2cnc(N3CCOCC3)nc2n1Cc1ccc(F)cc1	?	6%	.	.	.	.
N#Cc1c(-n2ncnc2-c2ccccc2Cl)sc2c1CCCCC2	.	.	.	-7	.	.
CC1Cc2ccccc2N1C(=O)CSC1=NCCS1 (configuration not stated)	?	-21%[38.3 µM]	0%	3	-18%	11
CCOC(=O)c1ccc(NC(=O)Cn2c(-c3nonc3N)nc3ccccc32)cc1	7%	-3%	.	.	.	.
COC(=O)c1ccccc1-c1ccc(C(c2c(C)[nH][nH]c2=O)c2c(C)[nH][nH]c2=O)o1	11%	9%	.	.	.	.
COc1cc2cc3c4c(cc(OC)c(OC)c4c2cc1OC)CCN3C	?	54%	?	21	?	.
CCCCn1c(O)c(N=NC(=O)c2ccncc2)c2cc(Br)ccc21	7.9µM*	20%	-3%	.	-2%	?
CN(C)c1ccc(/C=C(\C#N)C(=O)c2ccccc2)cc1	7.1µM*	.	.	.	.	.
CCCCn1c(SCC(=O)N2CCN(c3ccccc3)CC2)nc2ccsc2c1=O	?	.	-12%	7	.	-112*
COC(=O)CSc1nc2sc3c(c2c(=O)n1-c1ccc(C)cc1)CC(C(C)C)OC3 (configuration not stated)	.	.	.	-7	.	.
Cc1ccc2nc(NC(=O)CSc3nc4c(c(=O)n3C)SC(C)C4)sc2c1 (configuration not stated)	14µM*	22%[38.3 µM]	-17%	4	?	-3
O=C(O)CCNc1ncnc2nc[nH]c12	14%[13.5 µM]	-2%	-3%[11.4 µM]	.	-2%	.
Cc1ccc(NC(N)=S)cc1C	-3%	1%	-4%	.	-9%	-125*
CC(=NCC(=O)O)c1ccccc1	5%[13.5 µM]	-9%	-11%[11.4 µM]	.	0%	.
Cc1[nH]nc(N=CC2=C(O)CC(C)(C)CC2=O)c1-c1ccccc1	28µM*	0%	1%	0	-17%	?
O=C(O)CCc1ccc(-c2ccc(Cl)cc2)n1-c1cccc(C(F)(F)F)c1	.	.	.	-3	.	.
COc1cccc(-c2nc(N(C)Cc3ccco3)c3ccccc3n2)c1	0%	19%	.	.	.	.
SMILES	ALDH1A1 inh	IMPase Li cell	ALOX12 inhib	IMPase inh	HPGD inh	PNC inhibitor
COC(=O)CN=C1OC(=O)N2C(=O)C3=C4C(C[C@H]5C(=O)N(c6ccccc6)C(=O)[C@H]5[C@H]4[C@@]12Cc1ccccc1)[C@H]1C(=O)N(c2ccccc2)C(=O)[C@H]1[C@H]3C (some centres not stated)	-6%	-1%	0%	.	-9%	.
O=C(NC(=S)NNS(=O)(=O)c1ccccc1)c1ccc([N+](=O)[O-])cc1	?	-2%	-5%	.	?	?
CC(C)Oc1ccccc1C1C=C(C(=O)O)Nc2ncnn21 (configuration not stated)	.	.	.	6	.	.
Cc1cc(C)c(C(N)=O)c(Nc2cccc(Cl)c2)n1	0%	-4%	-8%	-7	-20%	-100*
Oc1cccc(Oc2ncc(C(F)(F)F)cc2Cl)c1	4%	5%	.	.	.	.
C=CCN1C(=O)C(O)(CC(=O)c2ccc(-n3cccc3)cc2)c2ccccc21 (configuration not stated)	0.5µM*	17%[38.3 µM]	4%	1	-17%	?
N#Cc1ccc(CN2CCC3(CC2)CCN(C(=O)c2ccncc2)CC3)cc1	-1%	29%	0%	.	2%	.
O=C(CN1CC(c2ccccc2)CC1=O)OCc1ccccc1F (configuration not stated)	8.9µM*	53%[38.3 µM]	-2%	17	-21%	-91*
O=C(O)CCC(=O)Nc1ccc(S(=O)(=O)N2CCCC2)cc1	-4%	18%[38.3 µM]	-2%	8	3%	?
N[C@H](Cc1cc(I)c(Oc2cc(I)c(O)c(I)c2)c(I)c1)C(=O)O	-7%[20.9 µM]	1%	-20%[25.6 µM]	-1[20.6 µM]	-5%	.
O=C(O)CCNC(=O)/C(=C/C=C/c1ccccc1)NC(=O)c1ccccc1	-2%	6%	.	.	.	.
CCCOc1ccc(Oc2nc(-c3ccncc3)nc3ccccc23)cc1	2%	.	.	.	.	.
N#CCCn1c(=S)[nH]c2ccccc21	?	20%[38.3 µM]	-5%	-1	14µM*	?
Cn1c(CCNC(=O)c2ccco2)nc2cc(NC(=O)NC3CCCCC3)ccc21	?	23%[38.3 µM]	3%	6	-23%	?
COc1ccc(S(=O)(=O)N2CCCCCC2)cc1C(=O)OCc1c(C)noc1C	14µM*	2%[38.3 µM]	-7%	5	1%	28
C=CCN1C(=O)NC(c2ccc(OC)cc2)(C(F)(F)F)S/C1=C(\C#N)c1nnc(N2CCOCC2)n1-c1ccccc1 (configuration not stated)	?	23%	2%	.	-12%	-12
CC(C)c1cccc2nc3c(c([Si](C)(C)C)c12)Cn1c-3cccc1=O	?	0%	-5%	.	?	.
Cc1nn(Cc2ccccc2)c(C)c1NC(=O)CSc1nc(C2CC2)nc2c1cnn2-c1ccccc1	4%	2%	3%	3	-24%	-88*
COc1ccc([C@@H]2CNC(=O)C2)cc1OC1CCCC1	?	-3%	2%	5	-8%	.
O=c1c(-c2cc(F)cc(F)c2)nc2cnc(N3CCOCC3)nc2n1C[C@H]1CCCO1	?	-2%	.	.	.	.
COc1ccc(-c2csc(NC(=S)NC(=O)/C=C/c3ccco3)n2)cc1OC	-5%	-8%	-1%	.	-23%	-106*
O=C(Cn1c2c(sc1=O)C1c3ccccc3OCC1CS2)Nc1ccc(Cl)c(Cl)c1 (configuration not stated)	25µM*	11%	-4%	.	-15%	56
